PubChem BioAssay (EPA / NIEHS)
Calls of active or inactive are those of the source. Rule for the calls: active = hit-call score of the fitted dose curve at least 0.9, where 1 is the maximum; inactive = score below 0.9.

Legend:
[1] = APR_HepG2_P-H2AX_72hr: Apredica 72-hour HepG2 Assay for H2AX Phosphorylation (AID 2282916); conditions: imaging, actives raise or lower the signal;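 note: phospho-histone H2A.x immunostain intensity per cell marking DNA damage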
How it was run: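 HepG2 cells treated 72 h at 0.39–200 uM, 0.5% DMSO final, duplicates. Formaldehyde-fixed, Triton-permeabilised, immunostained for phospho-H2A.x with Hoechst; fluorescence imaged at 20x, bidirectional fit versus DMSO.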

[2] = APR_HepG2_MitoMembPot_72hr: Apredica 72-hour HepG2 Assay for Mitochondrial Membrane Potential (AID 2282917); conditions: imaging, actives raise or lower the signal
How it was run: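 HepG2 cells exposed 72 h to compounds at 0.39–200 uM (0.5% v/v DMSO, duplicates); MitoTracker Red CMXRos 250 nM loaded 30 min before 3.7% formaldehyde fixation, imaged by HCS fluorescence. Bidirectional fit versus DMSO.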

[3] = APR_HepG2_MitoticArrest_72hr: Apredica 72-hour HepG2 Assay for Mitotic Arrest (AID 2282918); conditions: high-content imaging, actives raise or lower the signal
How it was run: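 HepG2 cells were exposed for 72 hr to compound at 0.39–200 uM (10 concentrations, duplicate) in 0.5% v/v DMSO, fixed in 3.7% formaldehyde, immunostained for phospho-histone H3 with Hoechst 33342 and imaged by high-content fluorescence; bidirectional fits versus DMSO.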

[4] = APR_HepG2_MicrotubuleCSK_72hr: Apredica 72-hour HepG2 Assay for Microtubule CSK Stabilty (AID 2282919); conditions: HepG2 microtubule cytoskeleton, high-content imaging, actives raise or lower the signal
How it was run: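 HepG2 human liver cells were dosed for 72 h at ten concentrations from 0.39 to 200 uM in duplicate (0.5% v/v DMSO final). Fixed, permeabilized cells were immunostained for alpha-tubulin (Cy5) with a Hoechst counterstain and imaged at 20x.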

[5] = APR_HepG2_P-H2AX_24hr: Apredica 24-hour HepG2 Assay for H2AX Phosphorylation (AID 2282920); conditions: high-content imaging, actives raise or lower the signal
How it was run: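 HepG2 human liver cells were exposed for 24 hr to compounds at 0.39–200 uM in duplicate, with 0.5% v/v DMSO final. Fixed cells were immunostained for phospho-histone H2A.x plus Hoechst 33342, imaged by HCS fluorescence, and fitted bidirectionally against DMSO.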

[6] = APR_HepG2_StressKinase_72hr: Apredica 72-hour HepG2 Assay for Stress Kinase (AID 2282921); conditions: HepG2 stress kinase (phospho-c-Jun) imaging, actives raise or lower the signal
How it was run: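 HepG2 cells treated 72 hr with 0.39–200 uM compound, 0.5% v/v DMSO, duplicate wells. After formaldehyde fixation and Triton permeabilization, stained with anti-phospho-c-Jun (1:500) and Cy3 secondary, imaged at 20x. Fitted in both directions against DMSO.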

[7] = APR_HepG2_StressKinase_24hr: Apredica 24-hour HepG2 Assay for Stress Kinase (AID 2282922); conditions: HepG2 stress kinase (phospho-c-Jun) imaging, actives raise or lower the signal
How it was run: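 HepG2 cells exposed 24 hr to compound at 0.39–200 uM (10 concentrations, duplicate), 0.5% v/v DMSO final. Fixed in 3.7% formaldehyde, permeabilized with Triton X-100, immunolabeled for phospho-c-Jun with Hoechst 33342; HCS fluorescence imaging, bidirectional fit versus DMSO.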

[8] = APR_HepG2_p53Act_72hr: Apredica 72-hour HepG2 Assay for p53 Activation (AID 2282923); conditions: high-content imaging, actives raise or lower the signal;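 note: average cellular p53 protein immunofluorescence intensity in HepG2 cells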
How it was run: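 HepG2 cells exposed 72 h to 0.39–200 uM in 0.5% DMSO, duplicates. Fixed, permeabilized cells immunostained for p53 (Cy5) with Hoechst; imaged at 20x, fluorescence analyzed bidirectionally against DMSO.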

[9] = APR_HepG2_MitoMass_72hr: Apredica 72-hour HepG2 Assay for Mitochondrial Mass (AID 2282924); conditions: high-content imaging, actives raise or lower the signal;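 note: MitoTracker Red CMXRos stain intensity per cell imaged as mitochondrial mass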
How it was run: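 HepG2 cells were exposed for 72 hr to compounds at 0.39–200 uM (ten concentrations, duplicate, 0.5% v/v DMSO final). Live cells were stained with 250 nM MitoTracker Red CMXRos for 30 min, then fixed in 3.7% formaldehyde and imaged by HCS fluorescence.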

[10] = ATG_CRE_CIS: Attagene CIS-FACTORIAL HepG2 Assay for human cAMP Responsive Element (CRE) binding protein 3 (AID 2282926); conditions: HepG2 CRE cis-reporter, Attagene multiplexed mRNA; actives raise or lower the signal
How it was run: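 HepG2 cells transiently transfected with a multiplexed reporter library (CRE-driven unit among them) were dosed for 24 h. Reporter mRNA was quantified by RT-PCR, fluorescent labelling, HpaI digestion and capillary electrophoresis, with bidirectional fitting against DMSO baseline.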

[11] = target: CCAAT/enhancer-binding protein beta (Homo sapiens) (UniProt P17676); test: ATG_C_EBP_CIS: Attagene CIS-FACTORIAL HepG2 Assay for human CCAAT/Enhancer Binding Protein (C/EBP) beta (AID 2282927); conditions: HepG2 Attagene cis-factorial transcription factor reporter; actives raise or lower the signal
How it was run: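 Following a 24 h incubation with test chemical, transfected HepG2 cells yielded RNA whose reporter transcripts were quantified by RT-PCR and fluorescent capillary electrophoresis, with DMSO serving as baseline for bidirectional fitting.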

[12] = ATG_CMV_CIS: Attagene CIS-FACTORIAL HepG2 Assay for human CMV (Internal Marker) (AID 2282928); conditions: HepG2 CMV promoter reporter, transcription factor profiling; actives raise or lower the signal;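 note: endpoint acts as a background internal control marker rather than a target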
How it was run: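 Endogenous transcription factor activity read in HepG2 via transfected cis-promoter reporter units. After 24 h dosing, reporter mRNA measured by RT-PCR/capillary electrophoresis; gain or loss of signal fit relative to DMSO.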

[13] = ATG_DR4_LXR_CIS: Attagene CIS-FACTORIAL HepG2 Assay for human Liver X Receptor (LXR), DR4 submotif (AID 2282929); conditions: HepG2 Attagene DR4 cis-reporter, mRNA transcription; actives raise or lower the signal
How it was run: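 Readout: reporter transcript fluorescence after RT-PCR and capillary electrophoresis, fitted bidirectionally against DMSO controls. Human HepG2 liver cells carried transiently transfected multiplexed reporter constructs; endogenous transcription factor activity measured 24 h post-dosing.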

[14] = ATG_AP_1_CIS: Attagene CIS-FACTORIAL HepG2 Assay for human Activator Protein 1 (AP-1) (AID 2282931); conditions: HepG2 Attagene cis-factorial AP-1 reporter mRNA; actives raise or lower the signal
How it was run: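 Reporter transcripts were measured 24 h after dosing by RT-PCR and capillary electrophoresis of fluorescent fragments. Cells: HepG2 carrying transfected cis-regulated reporter constructs reading endogenous factor activity. Gain or loss fitted against DMSO.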

[15] = ATG_AP_2_CIS: Attagene CIS-FACTORIAL HepG2 Assay for human Activator Protein 2 (AP-2) (AID 2282932); conditions: HepG2 AP-2 cis-reporter, Attagene transcription factor profiling; actives raise or lower the signal
How it was run: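 Bidirectional curve fitting against DMSO was applied to reporter mRNA signals from HepG2 cells 24 h after dosing. Cis-promoter reporter units, transiently transfected, were read by RT-PCR plus capillary electrophoresis.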

[16] = ATG_BRE_CIS: Attagene CIS-FACTORIAL HepG2 Assay for human Bone Morphogenetic Protein (BMP) Response Element (BRE) (AID 2282933); conditions: HepG2 BMP response element reporter, Attagene transcription factor profiling; actives raise or lower the signal
How it was run: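 After a 24 h chemical treatment, transiently transfected HepG2 cells were lysed for RNA; reporter transcripts were quantified by fluorescent RT-PCR and capillary electrophoresis, normalised to DMSO.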

[17] = APR_HepG2_NuclearSize_72hr: Apredica 72-hour HepG2 Assay for Nuclear Size (AID 2282925); conditions: high-content imaging, actives raise or lower the signal
How it was run: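 HepG2 cells were exposed to compounds at ten concentrations from 0.39 to 200 uM (duplicate, 0.5% DMSO final) for 72 hr. After fixation in 3.7% formaldehyde, nuclei were stained with Hoechst 33342 (2 ug/mL) and imaged at 20x.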

[18] = target: Aryl hydrocarbon receptor (Homo sapiens) (UniProt P35869); test: ATG_Ahr_CIS: Attagene CIS-FACTORIAL HepG2 Assay for human Aryl Hydrocarbon Receptor (Ahr) (AID 2282930); conditions: HepG2 AhR cis-factorial reporter transcription; actives raise or lower the signal
How it was run: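 Values derive from bidirectional fitting against DMSO negative control. Underlying signal: cis-element reporter mRNA in transiently transfected HepG2, harvested 24 h post-dose and measured by RT-PCR plus capillary electrophoresis.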

[19] = target: Retinoic acid receptor alpha (Homo sapiens) (UniProt P10276); test: ATG_DR5_RAR_CIS: Attagene CIS-FACTORIAL HepG2 Assay for human Retinoic Acid Receptor Alpha (RARE), DR5 submotif (AID 2282934); conditions: HepG2 Attagene cis-factorial RARE DR5 reporter, mRNA; actives raise or lower the signal
How it was run: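 Endpoint fitted in both directions relative to DMSO as negative control. It reflects DR5 cis-element reporter mRNA induction in transiently transfected HepG2 cells, measured 24 h after dosing through RT-PCR and fluorescent capillary electrophoresis.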

[20] = target: Transcription factor E2F1 (Homo sapiens) (UniProt Q01094); test: ATG_E2F_CIS: Attagene CIS-FACTORIAL HepG2 Assay for human E2F Transcription Factor 1 (AID 2282935); conditions: HepG2 Attagene cis-reporter, E2F reporter RNA transcripts; actives raise or lower the signal
How it was run: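 Multiplexed cis-reporter assay: HepG2, transient transfection, 24 h dosing, mRNA quantitation by labeled RT-PCR and CE.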

Measured: AC50

Transcription factor E2F1 (Homo sapiens), sequence (Q01094 whole entry, looked up): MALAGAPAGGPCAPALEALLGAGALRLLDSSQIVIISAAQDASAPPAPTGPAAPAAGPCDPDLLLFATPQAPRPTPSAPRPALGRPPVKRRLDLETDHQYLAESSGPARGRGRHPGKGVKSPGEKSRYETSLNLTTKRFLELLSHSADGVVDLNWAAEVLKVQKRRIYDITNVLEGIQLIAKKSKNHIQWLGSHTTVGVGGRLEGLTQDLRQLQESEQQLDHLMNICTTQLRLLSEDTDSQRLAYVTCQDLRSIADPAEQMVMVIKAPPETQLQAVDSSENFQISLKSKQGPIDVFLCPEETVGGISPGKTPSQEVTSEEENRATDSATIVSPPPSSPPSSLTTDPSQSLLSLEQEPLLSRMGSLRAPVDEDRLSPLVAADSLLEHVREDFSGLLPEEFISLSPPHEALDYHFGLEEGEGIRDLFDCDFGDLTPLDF
Retinoic acid receptor alpha (Homo sapiens), sequence (P10276 whole entry, looked up): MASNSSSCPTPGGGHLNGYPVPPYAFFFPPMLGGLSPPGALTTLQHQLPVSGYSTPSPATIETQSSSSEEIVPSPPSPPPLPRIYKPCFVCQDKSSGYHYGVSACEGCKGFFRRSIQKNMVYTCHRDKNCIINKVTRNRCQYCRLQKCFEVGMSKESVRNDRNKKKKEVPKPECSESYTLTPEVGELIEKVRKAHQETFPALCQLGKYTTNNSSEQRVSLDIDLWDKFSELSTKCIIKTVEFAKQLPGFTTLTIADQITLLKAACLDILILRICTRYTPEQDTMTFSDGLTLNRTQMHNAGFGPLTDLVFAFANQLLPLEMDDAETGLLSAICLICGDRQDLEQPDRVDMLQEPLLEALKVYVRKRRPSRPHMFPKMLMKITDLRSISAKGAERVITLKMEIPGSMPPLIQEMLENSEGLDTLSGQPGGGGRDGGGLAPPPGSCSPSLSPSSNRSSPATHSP
CCAAT/enhancer-binding protein beta (Homo sapiens), sequence (P17676 whole entry, looked up): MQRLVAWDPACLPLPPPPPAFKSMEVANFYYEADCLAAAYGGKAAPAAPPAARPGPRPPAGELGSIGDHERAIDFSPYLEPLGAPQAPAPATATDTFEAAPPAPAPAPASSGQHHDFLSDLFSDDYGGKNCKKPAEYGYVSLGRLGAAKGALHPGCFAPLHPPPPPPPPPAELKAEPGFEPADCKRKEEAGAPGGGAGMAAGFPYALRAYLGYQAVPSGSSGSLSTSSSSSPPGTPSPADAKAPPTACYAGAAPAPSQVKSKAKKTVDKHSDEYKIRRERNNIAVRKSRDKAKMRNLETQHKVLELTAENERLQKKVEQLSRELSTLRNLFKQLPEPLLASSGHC
Aryl hydrocarbon receptor (Homo sapiens), sequence (P35869 whole entry, looked up): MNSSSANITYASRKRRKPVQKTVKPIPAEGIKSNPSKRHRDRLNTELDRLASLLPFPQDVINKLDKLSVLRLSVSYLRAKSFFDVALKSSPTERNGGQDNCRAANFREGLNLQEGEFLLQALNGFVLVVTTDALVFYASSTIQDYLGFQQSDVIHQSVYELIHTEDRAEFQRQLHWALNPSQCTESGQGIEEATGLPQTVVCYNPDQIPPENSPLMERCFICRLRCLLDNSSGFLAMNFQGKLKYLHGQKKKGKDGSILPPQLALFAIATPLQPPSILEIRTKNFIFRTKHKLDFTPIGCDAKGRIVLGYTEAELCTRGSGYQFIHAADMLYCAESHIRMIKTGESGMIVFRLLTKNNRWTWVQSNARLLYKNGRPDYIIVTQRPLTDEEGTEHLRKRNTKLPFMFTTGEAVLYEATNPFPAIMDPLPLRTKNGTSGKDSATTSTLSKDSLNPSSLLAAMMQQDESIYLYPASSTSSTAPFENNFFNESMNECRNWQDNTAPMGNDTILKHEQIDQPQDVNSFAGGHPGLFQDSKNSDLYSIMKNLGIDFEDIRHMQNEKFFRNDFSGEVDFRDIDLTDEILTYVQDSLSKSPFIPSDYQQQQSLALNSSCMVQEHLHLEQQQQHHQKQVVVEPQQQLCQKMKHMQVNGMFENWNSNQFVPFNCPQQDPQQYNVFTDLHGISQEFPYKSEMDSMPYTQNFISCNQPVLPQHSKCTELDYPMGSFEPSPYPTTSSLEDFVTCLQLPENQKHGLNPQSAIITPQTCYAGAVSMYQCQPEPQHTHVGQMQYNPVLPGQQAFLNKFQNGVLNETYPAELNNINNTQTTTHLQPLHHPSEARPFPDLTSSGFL

CCC12COCN1COC2
active: [1] 82.1 µM | [3] 83.2 µM | [5] 87.6 µM | [7] 99.5 µM | [8] 79.2 µM
not listed: [17] | [18] | [19] | [20]
inactive: all other assays above

Cc1ccc(N)cc1
not listed: [12] | [14] | [20]
inactive: all other assays above

Clc1ccc(Cl)c(Cl)c1
not listed: [17] | [18]
inactive: all other assays above

ClC1=C(Cl)C2(Cl)C3C(Cl)C=CC3C1(Cl)C2(Cl)Cl (centres undefined)
active: [1] 65.9 µM | [3] 51.3 µM | [4] 88.5 µM | [5] 80.7 µM | [6] 84.8 µM | [8] 63.7 µM | [9] 88.9 µM | [12] 100 µM | [13] 40.1 µM
inactive: [2] | [7] | [10] | [11] | [15] | [16] | [19]

c1ccc(C2CO2)cc1 (centres undefined)
not listed: [19] | [20]
inactive: all other assays above

CS(=O)(=O)NC(=O)c1cc(Oc2ccc(C(F)(F)F)cc2Cl)ccc1[N+](=O)[O-]
not listed: [12] | [14] | [18]
inactive: all other assays above

CCCCCCCCn1sccc1=O
active: [1] 4.92 µM | [2] 96.1 µM | [3] 3.77 µM | [5] 6.1 µM | [6] 5.97 µM | [7] 3.47 µM | [8] 3.54 µM | [9] 3.51 µM | [10] 14.4 µM | [16] 11.6 µM
inactive: [4] | [17] | [11] | [13] | [14] | [15] | [20]
